# Test results from PubChem BioAssay (NCI).
# This is part of a sample that, as a whole, favours compounds with a hit. Of some 83,000 tested, about 20% had one in any assay.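 Cell lines were cultured in 96-well plates, exposed to a single compound concentration, and assessed for percent growth 48 hours later.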 A number with no mark means an inactive call. Active and inactive are the calls of the source. Rule for the calls: active = growth percent below 10; inactive = the rest.
# Key:
# Test in all cases: NCI-60 one-dose screen, 48 h (100 = growth as untreated, 0 = no growth, -100 = all killed)
# Conditions in all cases: 10 µM unless noted
# DU-145 prostate = system: DU-145 prostate
# K-562 leukemia = system: K-562 leukemia
# MALME-3M melanoma = system: MALME-3M melanoma
# MDA-MB-231 breast = system: MDA-MB-231 breast
# RXF 393 renal = system: RXF 393 renal
# SF-268 CNS = system: SF-268 CNS
# SF-295 CNS = system: SF-295 CNS
# SF-539 CNS = system: SF-539 CNS
# UACC-257 melanoma = system: UACC-257 melanoma
# M14 melanoma = system: M14 melanoma
Structure (SMILES),growth (DU-145 prostate),growth (K-562 leukemia),growth (MALME-3M melanoma),growth (MDA-MB-231 breast),growth (RXF 393 renal),growth (SF-268 CNS),growth (SF-295 CNS),growth (SF-539 CNS),growth (UACC-257 melanoma),growth (M14 melanoma)
NC(=N\N=C\c1ccccc1O)/C(N)=N/N=C/c1ccccc1O,80.1%,71.1%,79%,83.6%,106%,78.8%,77.7%,81.3%,84.3%,79%
CN(CCC#N)C(=O)Nc1ccccc1,115%,96.2%,100%,116%,114%,106%,109%,105%,94.1%,109%
CC(C)C1=C[C@@]23CC[C@H]4[C@](C)(COCCC#N)CCC[C@]4(C)[C@H]2C[C@@H]1[C@@H]1[C@H]3[C@@H](OCCC#N)CC[C@@H]1OCCC#N,51.4%,20.2%,61.4%,59.5%,11.8%,48.4%,28.7%,52.8%,40.9%,31.4%
CSc1nc(-c2cccs2)c2c(N)[nH]nc2n1,107%,88.4%,121%,97.9%,114%,105%,102%,93%,114%,126%
COc1ccc2[nH]c3nc4cnccc4cc3c2c1,101%,111%,108%,109%,123%,106%,114%,102%,122%,102%
CC1CCN(CCCCCOc2ccc3oc4ccccc4c(=O)c3c2)CC1,83.9%,33.7%,44.4%,76.5%,69.1%,79.3%,89.8%,77.8%,9.5% (active),41%
COc1cc(/C=C/CO)cc(OC)c1O[C@@H]1O[C@H](CO)[C@@H](O)[C@H](O)[C@H]1O,110%,96.6%,102%,90.2%,100%,102%,98.7%,105%,96.3%,104%
O=C1CCc2ccccc2N1,103%,90.2%,88.5%,110%,111%,97.4%,107%,105%,106%,99.2%
CCOc1ccccc1C(=O)/C=C/c1cc2ccccc2[nH]c1=O,-37% (active),5.07% (active),-39% (active),-52.8% (active),-69.4% (active),-10.8% (active),1.85% (active),-29.9% (active),-9.05% (active),-20.4% (active)
CCO/C=N/S(=O)(=O)c1cc2c(cc1Cl)NC=NS2(=O)=O,108%,99.9%,107%,106%,103%,103%,104%,98.1%,90.2%,101%
COc1ccc(C(=O)c2cc(OC)c(C)c(OC)c2)cc1OC(=O)CCl,12.7%,9.2% (active),69.2%,30.3%,18.4%,44.9%,17.6%,-7.95% (active),60.3%,6% (active)
COC(=O)/C=C1\SC(=Nc2ccc(F)cc2)N(CCc2c[nH]c3ccccc23)C1=O,102%,88%,99.9%,96.9%,110%,104%,97.7%,109%,72.4%,102%
Cc1c(O)c(=O)ccn1-c1nc2ccccc2s1,103%,110%,96.6%,93.2%,87.8%,90.6%,105%,102%,90%,84.2%
CCOC(=O)c1c(C)nc2c(c1N)/C(=C/c1cccs1)C(=O)N2c1ccc(OC)cc1,44.5%,59.1%,26.9%,36.5%,-23.1% (active),47.6%,47.2%,7.71% (active),36.1%,58.2%
COc1ccc2nc3c(n2c1)C(=O)C(=O)c1ccccc1-3,-92.5% (active),-18.2% (active),-90.1% (active),16.7%,-16.9% (active),2.6% (active),-95.3% (active),-95.3% (active),-83.2% (active),-82.9% (active)
Fc1ccc(N/N=C/c2ccc(-n3cccn3)cc2)cc1,93.8%,93.3%,106%,80.1%,105%,81.3%,87.6%,100%,118%,88.8%
COCCOCCOCc1n(Cc2ccc3ccccc3c2)c2ccccc2[n+]1Cc1ccc2ccccc2c1,32.7%,11%,-18.1% (active),-1.76% (active),21.1%,17.9%,13.1%,37.2%,-13.1% (active),6.95% (active)
CSc1nc(-c2ccc(F)cc2)c(C#N)c(N2CCOCC2)n1,101%,92.9%,116%,92.5%,91.3%,93.5%,92.2%,94.9%,91.9%,107%
O=C1CC23OC4ON=C(Br)C4C2C(O)c2ccccc2N13 (stereo not given),105%,110%,79.9%,98.8%,115%,95.1%,109%,107%,103%,92.4%
COc1ccc2nc(-c3ccc(OC)c(OC)c3)cc(-c3nnc(SCC(=O)Nc4ccc(/C(C)=N\O)cc4)n3-c3ccccc3)c2c1,83.1%,63.5%,110%,40.2%,79.1%,78.1%,92.9%,81.3%,88%,92.1%
COc1cc(C)ccc1Oc1nc(Nc2ccc(N3CCOCC3)cc2)ncc1N=Cc1cc(C(F)(F)F)cc(C(F)(F)F)c1,83.7%,37.7%,91.7%,82.9%,38.4%,69%,75.8%,73.8%,79.2%,77.7%
C=C1C(=O)O[C@H]2[C@H]1CC/C(COC(=O)CCCCCCCCC(=O)OC/C1=C/CC[C@@]3(C)O[C@H]3[C@H]3OC(=O)C(=C)[C@@H]3CC1)=C\CC[C@@]1(C)O[C@@H]21,6.71% (active),1.49% (active),-18.4% (active),-41.2% (active),-86.6% (active),20.7%,87.4%,-36.6% (active),24.6%,-44.7% (active)
NC(=O)CN1C(=O)c2ccccc2C1=O,101%,96%,97.5%,101%,114%,97.3%,95.3%,106%,106%,102%
CC(=O)c1cnc(-c2ccccc2)nc1CBr,70.9%,3.21% (active),55.8%,66.4%,60%,84.8%,97.8%,91.6%,95.3%,69.8%
COC(=O)c1nc(-c2ccccc2)oc1S(=O)(=O)n1nc(C)cc1N,92.5%,3.02% (active),-37.1% (active),92.7%,104%,83.2%,95.4%,76.1%,83.3%,67.1%
CCCCn1c(=O)c(/C=C/C(=O)/C=C/c2ccc(OC)cc2)cc2cc(Cl)ccc21,53.5%,25.2%,119%,83.8%,84.5%,42.6%,19.9%,91.8%,92.1%,95%
CCCCc1n(Cc2ccc3ccccc3c2)c2ccccc2[n+]1Cc1ccc2ccccc2c1,-93.1% (active),-73.2% (active),-86.2% (active),-88.2% (active),-92.6% (active),-80.5% (active),-87.8% (active),-94.3% (active),-58.1% (active),-81.4% (active)
